{"source": "PubChem BioAssay (NCI)", "note": "The panel holds about 79,000 compounds, 15% with a hit somewhere; the sample as a whole holds those more often. Calls of active or inactive are those of the source. Rule as the data show it: active = growth inhibition above about 70%; inactive = the rest.", "data": [{"assay": "NCI Yeast Anticancer Drug Screen. Data for the rad18 strain (AID 177)", "conditions": "S. cerevisiae rad18 mutant growth inhibition; at 100.0 µM; hits give high values", "outline": "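Measured value is growth inhibition of a yeast strain bearing a DNA repair alteration, referenced to vehicle-treated cells.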", "values": [{"smiles": "COc1ccc2nc3cccc([N+](=O)[O-])c3c(NCCNCCN(C)C)c2c1", "growth inhibition": "6% (inactive)"}, {"smiles": "c1ccc([P+](CCN2Cc3ccccc3C2)(c2ccccc2)c2ccccc2)cc1", "growth inhibition": "96% (active)"}, {"smiles": "Cc1ccc(S(=O)(=O)NC(=O)C2C(=O)CC3(CCCCC3)CC2=O)cc1", "growth inhibition": "48% (inactive)"}, {"smiles": "NC(=S)N1N=C2c3ccccc3CC[C@H]2[C@@H]1c1ccc(Cl)cc1", "growth inhibition": "89% (active)"}, {"smiles": "O=[N+]([O-])/C=C/c1cc2ccc3ccccc3c2[nH]1", "growth inhibition": "87% (active)"}, {"smiles": "O=C1C(=C2CCCC2)CCC1CN1CCCCC1", "note": "(stereo not given)", "growth inhibition": "94% (active)"}, {"smiles": "OC(CC(O)(C(F)(F)F)C(F)(F)F)c1ccc(C(O)CC(O)(C(F)(F)F)C(F)(F)F)cc1", "note": "(stereo not given)", "growth inhibition": "97% (active)"}, {"smiles": "COc1cc2c(cc1OC)[C@@H](Nc1ccc(C#N)cc1)C1COC(=O)[C@@H]1C2c1cc(OC)c(O)c(OC)c1", "note": "(stereo not given in full)", "growth inhibition": "84% (active)"}, {"smiles": "NC(CCCCCCCCCCCCC(N)C(=O)c1ccccc1)C(=O)c1ccccc1", "note": "(stereo not given)", "growth inhibition": "96% (active)"}, {"smiles": "CC1=C(C)C(=O)C2=C(OCCO2)C1=O", "growth inhibition": "54% (inactive)"}, {"smiles": "c1ccc(-c2cc(C3CO3)c3ccccc3n2)cc1", "note": "(stereo not given)", "growth inhibition": "97% (active)"}, {"smiles": "S=C1C(=Nc2ccccc2)N(c2ccccc2)/C(=N\\c2ccccn2)N1c1ccccc1", "growth inhibition": "87% (active)"}, {"smiles": "CCC(OC(C)=O)C1CC(C(C)C)CCC1C", "note": "(stereo not given)", "growth inhibition": "83% (active)"}, {"smiles": "CC(C)=CCc1c2c(c(O)c3c(=O)c(-c4ccc(O)c(O)c4)coc13)C=CC(C)(C)O2", "growth inhibition": "89% (active)"}, {"smiles": "O=C(NC(N1CCN(c2cc3c(cc2F)c(=O)c(C(=O)O)cn3C2CC2)CC1)(C(F)(F)F)C(F)(F)F)c1ccccc1", "growth inhibition": "52% (inactive)"}]}]}
